Measured values published in PubChem BioAssay (EPA / NIEHS).
Records with an inconclusive call do not appear. Active and inactive are the calls of the source. The calls were made as follows, unless noted: active = hit-call score of the fitted dose curve at least 0.9, where 1 is the maximum; inactive = score below 0.9.

Key:
[1] = molecular target: Glucocorticoid receptor (Homo sapiens) (UniProt P04150); test: ATG_GR_TRANS: Attagene TRANS-FACTORIAL HepG2 Assay for human Glucocorticoid Receptor (GR) (AID 2282978; active = hit-call score of the fitted dose curve at least 0.9, where 1 is the maximum;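 also: activators score as hits since higher reporter transcript over DMSO is fitted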); details: HepG2 Attagene TRANS GR reporter, mRNA transcription
Sequence of Glucocorticoid receptor (Homo sapiens) (P04150 whole entry, looked up, the tested form may be a part): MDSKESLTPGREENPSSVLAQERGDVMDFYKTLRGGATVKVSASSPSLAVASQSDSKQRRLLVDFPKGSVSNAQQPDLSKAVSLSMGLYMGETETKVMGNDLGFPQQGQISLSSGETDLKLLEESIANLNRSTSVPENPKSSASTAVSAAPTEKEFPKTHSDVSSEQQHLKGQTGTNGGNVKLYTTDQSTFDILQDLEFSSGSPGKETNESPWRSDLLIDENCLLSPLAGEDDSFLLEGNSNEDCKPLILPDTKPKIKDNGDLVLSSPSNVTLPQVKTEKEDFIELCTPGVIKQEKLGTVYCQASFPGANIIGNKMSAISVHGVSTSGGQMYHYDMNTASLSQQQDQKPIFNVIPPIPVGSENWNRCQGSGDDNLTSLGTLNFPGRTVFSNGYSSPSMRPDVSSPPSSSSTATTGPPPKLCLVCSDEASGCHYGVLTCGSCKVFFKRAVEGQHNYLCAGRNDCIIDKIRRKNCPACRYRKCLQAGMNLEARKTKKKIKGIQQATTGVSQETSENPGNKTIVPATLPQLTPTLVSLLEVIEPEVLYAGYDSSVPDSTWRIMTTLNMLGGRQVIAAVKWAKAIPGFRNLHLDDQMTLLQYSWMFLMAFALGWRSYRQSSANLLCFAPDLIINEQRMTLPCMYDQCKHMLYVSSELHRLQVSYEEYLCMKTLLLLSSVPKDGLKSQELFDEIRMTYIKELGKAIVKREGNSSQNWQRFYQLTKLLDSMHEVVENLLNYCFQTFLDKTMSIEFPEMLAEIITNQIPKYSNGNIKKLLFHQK
How it was run: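 Readout is reporter transcript from a chimeric GR-Gal4 acting on GAL4-UAS in transfected human HepG2 liver cells after 24 h exposure, quantified by RT-PCR and capillary electrophoresis. Activation fitted upward against DMSO.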

[2] = molecular target: Bile acid receptor (Homo sapiens) (UniProt Q96RI1); test: ATG_FXR_TRANS: Attagene TRANS-FACTORIAL HepG2 Assay for Farnesoid X Receptor (FXR) (AID 2282979; active = hit-call score of the fitted dose curve at least 0.9, where 1 is the maximum;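 also: hits raise reporter mRNA above DMSO so AC50 marks FXR activation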); details: HepG2 Attagene TRANS FXR-GAL4 reporter transcription
Sequence of Bile acid receptor (Homo sapiens) (Q96RI1 whole entry, looked up, the tested form may be a part): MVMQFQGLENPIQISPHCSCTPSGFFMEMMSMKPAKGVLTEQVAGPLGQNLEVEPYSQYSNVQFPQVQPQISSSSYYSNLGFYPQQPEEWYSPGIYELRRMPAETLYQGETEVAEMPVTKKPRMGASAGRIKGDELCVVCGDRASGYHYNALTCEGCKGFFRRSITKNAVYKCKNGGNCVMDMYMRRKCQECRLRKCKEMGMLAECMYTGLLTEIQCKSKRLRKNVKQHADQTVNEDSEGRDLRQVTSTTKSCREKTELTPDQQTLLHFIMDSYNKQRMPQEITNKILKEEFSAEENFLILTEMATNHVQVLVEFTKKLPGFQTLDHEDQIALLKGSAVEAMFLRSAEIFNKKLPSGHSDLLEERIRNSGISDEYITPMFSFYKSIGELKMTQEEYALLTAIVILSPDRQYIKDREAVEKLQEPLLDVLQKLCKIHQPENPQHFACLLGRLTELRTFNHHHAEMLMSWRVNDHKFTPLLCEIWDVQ
How it was run: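 After 24 h chemical treatment of transfected HepG2 cells, GAL4-UAS reporter transcripts driven by an exogenous FXR-GAL4 fusion were measured by RT-PCR and capillary electrophoresis. Increases over DMSO were fitted.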

[3] = molecular target: Oxysterols receptor LXR-alpha (Homo sapiens) (UniProt Q13133); test: ATG_LXRa_TRANS: Attagene TRANS-FACTORIAL HepG2 Assay for human Liver X Receptor alpha (LXRa) (AID 2282980; active = hit-call score of the fitted dose curve at least 0.9, where 1 is the maximum); details: HepG2 Attagene TRANS reporter, LXRa transactivation
Sequence of Oxysterols receptor LXR-alpha (Homo sapiens) (Q13133 whole entry, looked up, the tested form may be a part): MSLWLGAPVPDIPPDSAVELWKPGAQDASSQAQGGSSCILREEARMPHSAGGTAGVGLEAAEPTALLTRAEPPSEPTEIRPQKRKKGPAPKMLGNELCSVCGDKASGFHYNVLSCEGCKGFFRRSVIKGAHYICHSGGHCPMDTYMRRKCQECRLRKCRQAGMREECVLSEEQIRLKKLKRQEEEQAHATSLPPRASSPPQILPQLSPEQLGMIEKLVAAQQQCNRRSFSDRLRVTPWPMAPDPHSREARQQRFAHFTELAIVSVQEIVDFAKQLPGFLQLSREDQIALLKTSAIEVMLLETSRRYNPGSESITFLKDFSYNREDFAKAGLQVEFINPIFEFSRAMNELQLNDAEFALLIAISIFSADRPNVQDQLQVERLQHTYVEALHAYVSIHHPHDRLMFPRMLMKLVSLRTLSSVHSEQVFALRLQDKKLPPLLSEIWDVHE
How it was run: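 In this multiplexed TRANS system, compounds act on HepG2 cells carrying GAL4-UAS reporter units and a receptor-GAL4 fusion for 24 h. Induced reporter RNA is amplified, fluorescently labelled and sized by capillary electrophoresis, with DMSO as baseline.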

[4] = molecular target: Oxysterols receptor LXR-beta (Homo sapiens) (UniProt P55055); test: ATG_LXRb_TRANS: Attagene TRANS-FACTORIAL HepG2 Assay for human Liver X Receptor beta (LXRb) (AID 2282981; active = hit-call score of the fitted dose curve at least 0.9, where 1 is the maximum); details: HepG2 Attagene TRANS GAL4-LXRb reporter, mRNA
Sequence of Oxysterols receptor LXR-beta (Homo sapiens) (P55055 whole entry, looked up, the tested form may be a part): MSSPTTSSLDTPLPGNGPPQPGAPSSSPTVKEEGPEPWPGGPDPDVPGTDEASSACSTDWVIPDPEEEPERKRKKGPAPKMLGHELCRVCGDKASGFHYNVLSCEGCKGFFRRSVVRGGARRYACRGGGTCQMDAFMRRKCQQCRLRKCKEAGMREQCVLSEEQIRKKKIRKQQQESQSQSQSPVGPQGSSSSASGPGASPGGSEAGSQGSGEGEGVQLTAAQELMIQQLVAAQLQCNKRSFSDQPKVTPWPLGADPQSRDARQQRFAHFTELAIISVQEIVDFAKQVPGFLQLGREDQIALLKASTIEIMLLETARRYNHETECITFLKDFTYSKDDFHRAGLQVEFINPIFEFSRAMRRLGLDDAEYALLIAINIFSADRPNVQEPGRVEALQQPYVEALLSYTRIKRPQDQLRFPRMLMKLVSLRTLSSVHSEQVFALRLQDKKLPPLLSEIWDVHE
How it was run: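 After 24 h of chemical treatment, transfected HepG2 cells yield total RNA; reporter cDNA is PCR-amplified, FAM-labelled, HpaI-cut and run on capillary electrophoresis. Signal reflects chimeric LXRb-Gal4 activity on GAL4-UAS reporters.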

[5] = molecular target: Hepatocyte nuclear factor 4-alpha (Homo sapiens) (UniProt P41235); test: ATG_HNF4a_TRANS: Attagene TRANS-FACTORIAL HepG2 Assay for human Hepatocyte Nuclear Factor 4 alpha (HNF4a) (AID 2282982; active = hit-call score of the fitted dose curve at least 0.9, where 1 is the maximum); details: HepG2 HNF4a transactivation reporter, mRNA readout
Sequence of Hepatocyte nuclear factor 4-alpha (Homo sapiens) (P41235 whole entry, looked up): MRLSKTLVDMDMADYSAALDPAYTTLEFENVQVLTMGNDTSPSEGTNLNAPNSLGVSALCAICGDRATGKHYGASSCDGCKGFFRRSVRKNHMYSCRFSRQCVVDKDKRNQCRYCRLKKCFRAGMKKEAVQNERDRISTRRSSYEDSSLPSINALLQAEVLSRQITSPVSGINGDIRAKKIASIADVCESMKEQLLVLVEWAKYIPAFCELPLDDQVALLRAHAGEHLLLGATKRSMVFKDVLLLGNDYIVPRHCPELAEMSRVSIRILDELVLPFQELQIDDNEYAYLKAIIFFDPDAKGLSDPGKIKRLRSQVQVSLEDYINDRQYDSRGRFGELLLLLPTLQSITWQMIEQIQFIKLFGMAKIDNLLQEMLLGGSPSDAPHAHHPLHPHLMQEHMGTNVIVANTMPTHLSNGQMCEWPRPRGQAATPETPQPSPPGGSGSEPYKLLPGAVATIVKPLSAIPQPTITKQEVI
How it was run: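 Multiplexed reporter assay: transfected HepG2, 24 h exposure, total RNA → oligo(dT) RT → PCR → 6-FAM extension → HpaI digest → CE fluorescence. DMSO = negative control.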

[6] = ATG_M_06_TRANS: Attagene TRANS-FACTORIAL HepG2 Assay for M06 Transcription Factor (Internal Marker) (AID 2282983; active = hit-call score of the fitted dose curve at least 0.9, where 1 is the maximum); details: HepG2 Attagene TRANS M06 internal marker reporter
How it was run: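 Multi-reporter-transfected HepG2, 24 h treatment; reporter transcripts quantified via RT-PCR, primer-extension labelling and CE. DMSO-normalized gain-of-signal fit.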

[7] = ATG_M_32_TRANS: Attagene TRANS-FACTORIAL HepG2 Assay for M32 Transcription Factor (Internal Marker) (AID 2282984; active = hit-call score of the fitted dose curve at least 0.9, where 1 is the maximum;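 also: transcript level of a background control reporter unit measured by RT-PCR and capillary electrophoresis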); details: HepG2 Attagene TRANS M32 internal marker reporter
How it was run: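 Cell-based TRANS-format assay in HepG2: exogenous chimeric GAL4 reporter units transiently expressed, compounds applied 24 h. Reporter mRNA detected by RT-PCR plus capillary electrophoresis; this readout is an internal background marker.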

[8] = molecular target: Transcriptional activator Myb (Homo sapiens) (UniProt P10242); test: ATG_Myb_CIS: Attagene CIS-FACTORIAL HepG2 Assay for human Myeloblastosis (Myb) Proto-Oncogene Transcription Factor (AID 2282986); details: HepG2 Attagene CIS-FACTORIAL Myb reporter transcription; actives raise or lower the signal
Sequence of Transcriptional activator Myb (Homo sapiens) (P10242 whole entry, looked up): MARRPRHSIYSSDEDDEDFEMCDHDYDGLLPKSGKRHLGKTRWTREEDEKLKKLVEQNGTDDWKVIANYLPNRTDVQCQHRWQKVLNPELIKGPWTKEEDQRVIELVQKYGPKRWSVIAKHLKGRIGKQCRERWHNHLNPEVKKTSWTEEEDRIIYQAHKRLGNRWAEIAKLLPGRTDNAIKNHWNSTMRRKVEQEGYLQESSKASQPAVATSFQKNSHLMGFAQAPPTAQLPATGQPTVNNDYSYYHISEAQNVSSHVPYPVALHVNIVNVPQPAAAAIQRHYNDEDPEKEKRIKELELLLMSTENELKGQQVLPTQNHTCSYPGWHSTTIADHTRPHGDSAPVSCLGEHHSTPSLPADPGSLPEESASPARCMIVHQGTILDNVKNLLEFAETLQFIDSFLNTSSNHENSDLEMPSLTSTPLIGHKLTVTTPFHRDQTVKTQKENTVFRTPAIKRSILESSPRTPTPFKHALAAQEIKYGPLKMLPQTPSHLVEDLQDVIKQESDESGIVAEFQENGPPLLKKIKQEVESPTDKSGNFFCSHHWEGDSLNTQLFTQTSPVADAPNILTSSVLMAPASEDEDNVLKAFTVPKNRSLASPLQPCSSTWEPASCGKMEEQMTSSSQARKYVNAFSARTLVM
How it was run: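 Reporter mRNA is quantified by RT-PCR and capillary electrophoresis 24 h after dosing HepG2 cells transfected with cis-regulated reporter units, which track endogenous transcription factor activity. Gain and loss of signal are fitted versus DMSO baseline.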

[9] = molecular target: Nuclear respiratory factor 1 (Homo sapiens) (UniProt Q16656); test: ATG_NRF1_CIS: Attagene CIS-FACTORIAL HepG2 Assay for human Nuclear Respiratory Factor 1 (NRF1) Orphan Gene (AID 2282987); details: HepG2 NRF1 cis-element reporter, Attagene multiplex; actives raise or lower the signal
Sequence of Nuclear respiratory factor 1 (Homo sapiens) (Q16656 whole entry, looked up): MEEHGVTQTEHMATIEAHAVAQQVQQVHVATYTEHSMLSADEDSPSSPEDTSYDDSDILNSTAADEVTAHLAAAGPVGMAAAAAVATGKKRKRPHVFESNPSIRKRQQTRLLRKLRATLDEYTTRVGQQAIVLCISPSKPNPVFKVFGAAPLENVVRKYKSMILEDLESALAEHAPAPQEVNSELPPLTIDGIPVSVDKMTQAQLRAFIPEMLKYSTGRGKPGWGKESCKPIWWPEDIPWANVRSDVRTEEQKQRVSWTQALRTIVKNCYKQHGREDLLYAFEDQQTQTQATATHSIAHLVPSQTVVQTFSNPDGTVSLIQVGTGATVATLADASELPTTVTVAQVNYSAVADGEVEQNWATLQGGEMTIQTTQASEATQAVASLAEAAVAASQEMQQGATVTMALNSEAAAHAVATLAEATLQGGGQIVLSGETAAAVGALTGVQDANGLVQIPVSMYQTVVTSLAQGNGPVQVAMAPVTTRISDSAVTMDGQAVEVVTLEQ
How it was run: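 Endogenous NRF1-driven reporter transcription in transfected HepG2 cells after 24 h treatment. Readout: RT-PCR products, 6-FAM labelled and resolved by capillary electrophoresis; changes fitted both directions relative to DMSO.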

[10] = ATG_NFI_CIS: Attagene CIS-FACTORIAL HepG2 Assay for human Nuclear Factor I (NFI) (AID 2282989); details: HepG2 cis-regulatory reporter, NFI response element transcription; actives raise or lower the signal
How it was run: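 Multiplexed cis-reporter system in human HepG2 cells reports native TF activity as reporter mRNA induction 24 h post-dose. Fragments labelled with 6-FAM, HpaI-digested and resolved by capillary electrophoresis; activity fitted both directions versus DMSO.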

[11] = molecular target: Myc proto-oncogene protein (Homo sapiens) (UniProt P01106); test: ATG_Myc_CIS: Attagene CIS-FACTORIAL HepG2 Assay for human Myelocytomatosis (Myc) Proto-Oncogene Transcription Factor (AID 2282990); details: HepG2, Attagene cis-reporter transcription factor activity; actives raise or lower the signal
Sequence of Myc proto-oncogene protein (Homo sapiens) (P01106 whole entry, looked up, the tested form may be a part): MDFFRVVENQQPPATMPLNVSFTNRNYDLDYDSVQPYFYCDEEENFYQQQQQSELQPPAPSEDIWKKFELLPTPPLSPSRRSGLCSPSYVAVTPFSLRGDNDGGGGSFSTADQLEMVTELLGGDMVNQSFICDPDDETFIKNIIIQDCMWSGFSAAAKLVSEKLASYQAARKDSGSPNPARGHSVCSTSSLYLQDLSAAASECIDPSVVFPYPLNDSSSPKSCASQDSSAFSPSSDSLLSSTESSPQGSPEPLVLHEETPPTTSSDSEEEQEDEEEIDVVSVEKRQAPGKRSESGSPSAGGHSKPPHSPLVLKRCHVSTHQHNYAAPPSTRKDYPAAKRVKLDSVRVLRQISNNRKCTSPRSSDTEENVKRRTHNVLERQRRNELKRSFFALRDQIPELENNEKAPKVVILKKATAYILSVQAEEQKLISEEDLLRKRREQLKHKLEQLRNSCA
How it was run: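 After 24 h chemical treatment of HepG2 cells carrying multiplexed cis-regulated reporter constructs, reporter transcripts quantified by RT-PCR and capillary electrophoresis of fluorescent fragments. Gain or loss fitted against DMSO baseline.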

[12] = ATG_NF_kB_CIS: Attagene CIS-FACTORIAL HepG2 Assay for human Nuclear Factor Kappa B (NF-kB) (AID 2282991); details: HepG2 Attagene cis-factorial NF-kB reporter mRNA; actives raise or lower the signal
How it was run: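 Readout is reporter transcript level, gain or loss versus DMSO, measured 24 h post-dose via RT-PCR, fluorescent labelling and capillary electrophoresis. Human HepG2 liver cells carried transiently transfected CIS reporter constructs reflecting endogenous factors.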

[13] = ATG_NRF2_ARE_CIS: Attagene CIS-FACTORIAL HepG2 Assay for human Nuclear Factor Erythroid 2 Related Factor 2 (NFR2) response to Antioxidant Response Elements (ARE) (AID 2282992); details: HepG2 Attagene ARE/NRF2 reporter, transcription factor activity; actives raise or lower the signal;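 as to AC50: reporter mRNA level measured by RT-PCR and capillary electrophoresis fluorescence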
How it was run: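 Fluorescence intensity of reporter-specific cDNA fragments, separated by capillary electrophoresis, reflects mRNA induction in transfected HepG2 cells at 24 h. Activity is fitted bidirectionally, DMSO serving as baseline.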

[14] = ATG_Oct_MLP_CIS: Attagene CIS-FACTORIAL HepG2 Assay for human Octamer-Binding Transcription Factor (Oct) (AID 2282993); details: HepG2 Attagene cis-factorial Oct reporter, mRNA; actives raise or lower the signal
How it was run: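 After 24 h compound exposure, transfected HepG2 cells were lysed for total RNA; reporter-specific cDNA was PCR-amplified, fluorescently labelled and sized by capillary electrophoresis. Bidirectional curve fitting used DMSO as baseline.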

[15] = molecular target: Cellular tumor antigen p53 (Homo sapiens) (UniProt P04637); test: ATG_p53_CIS: Attagene CIS-FACTORIAL HepG2 Assay for human p53 Transcription Factor (AID 2282994); details: HepG2 p53 cis-element reporter, Attagene mRNA; actives raise or lower the signal
Sequence of Cellular tumor antigen p53 (Homo sapiens) (P04637 whole entry, looked up): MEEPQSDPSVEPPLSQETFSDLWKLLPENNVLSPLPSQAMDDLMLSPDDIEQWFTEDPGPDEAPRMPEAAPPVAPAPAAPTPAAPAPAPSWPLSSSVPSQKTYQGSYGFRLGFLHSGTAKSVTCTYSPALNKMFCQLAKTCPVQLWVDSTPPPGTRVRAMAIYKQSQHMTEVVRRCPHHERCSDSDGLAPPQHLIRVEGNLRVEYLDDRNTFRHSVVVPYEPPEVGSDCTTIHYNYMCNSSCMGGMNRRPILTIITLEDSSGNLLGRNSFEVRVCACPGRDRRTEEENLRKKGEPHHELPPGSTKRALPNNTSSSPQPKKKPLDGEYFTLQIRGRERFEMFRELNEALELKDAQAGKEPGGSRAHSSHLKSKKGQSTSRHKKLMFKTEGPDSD
How it was run: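 Transiently transfected HepG2 (multiple cis reporter transcription units); exposure 24 h; reporter RNA via RT-PCR, 6-FAM extension, 2 h HpaI digest at 37 C, CE detection; DMSO baseline.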

[16] = molecular target: Nuclear receptor subfamily 4 group A member 2 (Homo sapiens) (UniProt P43354); test: ATG_NURR1_TRANS: Attagene TRANS-FACTORIAL HepG2 Assay for human Nuclear Receptor Related Protein 1 (NURR1) (AID 2282985; active = hit-call score of the fitted dose curve at least 0.9, where 1 is the maximum); details: HepG2 Attagene TRANS reporter, mRNA readout
How it was run: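 Measures transcriptional activation by an exogenous NR-Gal4 chimera in transfected HepG2 liver cells. After 24 h, reporter RNA is reverse-transcribed, amplified and resolved by capillary electrophoresis; DMSO defines baseline.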

[17] = BSK_3C_TissueFactor: BioMAP Diversity Plus: 3C Assay for Tissue Factor Biomarker Activity (AID 2282997); details: BioMAP 3C HUVEC, tissue factor biomarker readout; actives raise or lower the signal
How it was run: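 In this endothelial system, HUVEC are treated for 24 h and Tissue Factor is assessed by ELISA, normalised to DMSO.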

[18] = BSK_3C_uPAR: BioMAP Diversity Plus: 3C Assay for Urokinase-type plasminogen activator receptor (uPAR) Biomarker Activity (AID 2282998); details: BioMAP 3C HUVEC, uPAR biomarker ELISA; actives raise or lower the signal
How it was run: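 Values derive from bidirectional curve fitting relative to DMSO, which served as baseline of activity. uPAR was measured by ELISA in human umbilical vein endothelial primary cultures 24 h after compound addition.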

[19] = BSK_3C_VCAM1: BioMAP Diversity Plus: 3C Assay for Vascular cell adhesion molecule 1 (VCAM1) Biomarker Activity (AID 2282999); details: BioMAP 3C HUVEC, VCAM1 ELISA, cytokine-stimulated; actives raise or lower the signal
How it was run: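 Activity fitted in both directions relative to DMSO, with ELISA measurement of the surface marker on primary HUVEC (3C) at 24 h post-treatment; parallel SRB staining (0.1% SRB, TCA-fixed, 560 nm) flagged overt cytotoxicity.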

[20] = BSK_4H_Eotaxin3: BioMAP Diversity Plus: 4H Assay for Eotaxin 3 Biomarker Activity (AID 2283000); details: primary human endothelial cells (HUVEC); actives raise or lower the signal;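 as to outcome: CCL26 protein level quantified by ELISA in parallel with SRB cytotoxicity check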
How it was run: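 ELISA quantitation of CCL26 (Eotaxin-3) protein from chemically dosed human vascular endothelial cells at 24 h; increases and decreases both scored relative to DMSO-treated baseline.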

Structure (SMILES): CC(C)(C#N)c1cc(Cn2cncn2)cc(C(C)(C)C#N)c1
- outcome [1]: inactive
- outcome [2]: inactive
- outcome [3]: inactive
- outcome [4]: inactive
- outcome [5]: inactive
- outcome [6]: inactive
- outcome [7]: inactive
- outcome [8]: inactive
- outcome [9]: inactive
- outcome [10]: inactive
- outcome [11]: inactive
- outcome [12]: inactive
- outcome [13]: inactive
- outcome [14]: inactive
- outcome [15]: inactive

Structure (SMILES): COc1cc(C(C)(C)C)c(O)c(C(C)(C)C)c1
- outcome [1]: inactive
- outcome [2]: inactive
- outcome [3]: inactive
- outcome [4]: inactive
- outcome [6]: inactive
- outcome [16]: inactive
- outcome [9]: inactive
- outcome [10]: inactive
- outcome [11]: inactive
- outcome [12]: inactive
- outcome [13]: inactive
- outcome [14]: inactive

Structure (SMILES): CC1(C)CCC(C)(C)c2cc(C(=O)Nc3ccc(C(=O)O)cc3)ccc21
- outcome [1]: inactive
- AC50 [2]: 13 µM (active)
- outcome [4]: inactive
- outcome [6]: inactive
- outcome [7]: inactive
- outcome [16]: inactive
- outcome [8]: inactive
- AC50 [9]: 93.6 µM (active)
- outcome [10]: inactive
- outcome [11]: inactive
- outcome [12]: inactive
- outcome [13]: inactive
- AC50 [14]: 100 µM (active)
- AC50 [15]: 55.1 µM (active)

Structure (SMILES): CCCCCCCCCCCCSC
- outcome [1]: inactive
- outcome [2]: inactive
- outcome [4]: inactive
- outcome [5]: inactive
- outcome [6]: inactive
- outcome [7]: inactive
- outcome [9]: inactive
- outcome [11]: inactive
- outcome [13]: inactive
- outcome [14]: inactive
- outcome [15]: inactive

Structure (SMILES): CCCCNC(=O)NS(=O)(=O)c1ccc(C)cc1
- outcome [1]: inactive
- outcome [2]: inactive
- outcome [4]: inactive
- outcome [7]: inactive
- outcome [16]: inactive
- outcome [8]: inactive
- outcome [9]: inactive
- outcome [11]: inactive
- outcome [13]: inactive
- outcome [14]: inactive

Structure (SMILES): CCCc1c(OCCCOc2ccc(OCC(=O)O)cc2)ccc(C(C)=O)c1O
- outcome [1]: inactive
- outcome [2]: inactive
- outcome [3]: inactive
- outcome [4]: inactive
- outcome [6]: inactive
- outcome [7]: inactive
- AC50 [16]: 100 µM (active)
- outcome [8]: inactive
- outcome [11]: inactive
- outcome [12]: inactive
- outcome [13]: inactive
- outcome [14]: inactive
- outcome [15]: inactive

Structure (SMILES): COC(=O)c1ccc(C)cc1
- outcome [1]: inactive
- outcome [2]: inactive
- outcome [3]: inactive
- outcome [4]: inactive
- outcome [5]: inactive
- outcome [6]: inactive
- outcome [7]: inactive
- outcome [16]: inactive
- outcome [8]: inactive
- outcome [9]: inactive
- outcome [10]: inactive
- outcome [11]: inactive
- outcome [13]: inactive
- outcome [14]: inactive
- outcome [15]: inactive
- outcome [17]: inactive
- outcome [18]: inactive
- outcome [19]: inactive
- outcome [20]: inactive

Structure (SMILES): CC(CC(C)(C)C)CC(C)(C)CC(C)(C)C (stereo unspecified)
- outcome [1]: inactive
- outcome [2]: inactive
- outcome [4]: inactive
- outcome [5]: inactive
- outcome [6]: inactive
- outcome [7]: inactive
- outcome [16]: inactive
- outcome [8]: inactive
- outcome [9]: inactive
- outcome [11]: inactive
- outcome [12]: inactive
- outcome [13]: inactive
- outcome [14]: inactive

Structure (SMILES): CC(C)=CCCC(C)CC=O (stereo unspecified)
- outcome [1]: inactive
- outcome [2]: inactive
- outcome [3]: inactive
- outcome [5]: inactive
- outcome [6]: inactive
- outcome [7]: inactive
- outcome [16]: inactive
- outcome [8]: inactive
- outcome [10]: inactive
- outcome [11]: inactive
- outcome [13]: inactive
- outcome [14]: inactive
- outcome [15]: inactive

Structure (SMILES): CCCCC/C=C/C=C/C=O
- outcome [1]: inactive
- outcome [2]: inactive
- outcome [3]: inactive
- outcome [6]: inactive
- outcome [7]: inactive
- outcome [16]: inactive
- outcome [8]: inactive
- outcome [9]: inactive
- outcome [11]: inactive
- outcome [12]: inactive
- AC50 [13]: 40.6 µM (active)
- outcome [15]: inactive
- AC50 [17]: 29.5 µM (active)
- AC50 [18]: 31.5 µM (active)
- AC50 [19]: 29.3 µM (active)
- AC50 [20]: 29.9 µM (active)
